Our source for the inhibition values is PubChem BioAssay.

The list shows a part of the results. A number with no mark means an inactive call. Activity calls are given as the source filed them.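 How the source made its calls: active means mean inhibition above about 50% in the one-dose retest (limit read from the data); inactive means the rest.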

Chain of Sentrin-specific protease 7 (Homo sapiens) (Q9BQF6 706-1050 limits assumed): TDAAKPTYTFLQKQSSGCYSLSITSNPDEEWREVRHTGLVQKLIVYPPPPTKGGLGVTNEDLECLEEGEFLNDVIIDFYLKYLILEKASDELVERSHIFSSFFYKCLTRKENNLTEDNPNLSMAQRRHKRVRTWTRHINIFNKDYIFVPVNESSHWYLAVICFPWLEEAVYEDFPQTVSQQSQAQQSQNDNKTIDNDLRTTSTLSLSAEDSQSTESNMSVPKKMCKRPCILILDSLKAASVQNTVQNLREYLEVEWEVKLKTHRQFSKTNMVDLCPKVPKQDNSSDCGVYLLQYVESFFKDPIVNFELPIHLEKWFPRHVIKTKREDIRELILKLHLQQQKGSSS

The assay concerns the target Sentrin-specific protease 7 (Homo sapiens) (UniProt Q9BQF6). Put plainly: SENP7 protease inhibitors, retest, confirmation, biochemical, luminescence, single concentration (AID 488917). The settings on record: recombinant SENP7, Z-RLRGG-aminoluciferin luminescence, 40 min; at 12.5 µM; hits give high values.
As to `Cc1ccc(F)c(NC(=O)CCc2ccccc2)c1`, the inhibition is 68.6% (active).

Take `CN(CCO)c1ccc(/C=N/Nc2nncc3ccccc23)cc1`: the inhibition was 103% (active).

`C/C(=C\C(=O)c1ccccc1)Nc1cccc(O)c1`: the inhibition is 82.2% (active).

On to `O=c1c(-c2cccc(Cl)c2)c[nH]n1-c1ccccc1`, for which the inhibition is 80.8% (active).

Take `COCCN(CCOC)c1nc(N)c2c(N)nc3c(c2c1C#N)CC(=O)N3Cc1ccc(Cl)cc1`: the inhibition is 5.3%.

In the case of `O=C(Nc1ccccc1)c1cc2ccccc2[nH]1`, the inhibition was 1.9%.

With `Cc1cccc(NS(=O)(=O)c2cccc(C(=O)NNC(=O)c3ccccc3O)c2)c1`, the inhibition was 75.5% (active).

On to `CC(=O)Oc1ccc2c(c1)C(=O)c1ccccc1C2=O`, for which the inhibition is 67.4% (active).

Take `Cc1ccn2cc(-c3nonc3C)cc2c1`: the inhibition is 95.7% (active).

For the compound `CC(C)Cc1cc(C(=O)Nc2cc(Br)ccc2O)no1`, the inhibition is 28.9%.

For the compound `Cc1nonc1C(=O)N/N=C/c1ccc(O)cc1`, the inhibition is 103% (active).

In the case of `Cc1cccc(OC(=O)c2sc3ncn(C)c(=O)c3c2C)c1`, the inhibition was 17.1%.

In the case of `Cc1cccc(Nc2nc(-c3ccccc3)cs2)n1`, the inhibition is 99.9% (active).

Turning to `O=C(/C=C/c1ccco1)Nc1ccc(Oc2ccccc2)cc1`, the inhibition is 89.4% (active).

With `Cc1[nH]n(-c2ccc([N+](=O)[O-])cc2)c(=O)c1C=NCCN1CCN(C(=O)c2ccccc2F)CC1`, the inhibition is 3.9%.

On to `COc1ccc(NC(=O)Nc2cccc3cccnc23)cc1`, for which the inhibition was 97.2% (active).

Regarding `Nc1ccc(-c2nnc(-c3ccccc3)o2)cc1`, the inhibition is 79.5% (active).

With `O=C(Nc1ccccc1)Nc1ccccc1C(=O)NCc1ccco1`, the inhibition was 85.6% (active).
